Reference: the supplement of paper PMC6555819

What was measured:
Assay in all cases: PBM binding z-score (relative to random genomic background probes); higher = stronger binding; sequences stand for … in GC…GCGATTGACAGCGTAGAATGAAGG
[1] = system: PPARg:RXRa DBDmut IVT, anti-RXR (DBD mutation: RXRa K156A/R161A, NR concentration 270 nM, RXRa partner concentration 90 nM)
In short: (§1)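 The probes on custom Agilent 4×180K protein-binding microarrays were double-stranded, with 34-nt variable regions bearing direct-repeat seeds, single-nucleotide variants, half-site ablations and random human genomic background sequences. Incubation lasted 1 h with ligand-free nuclear receptor dimers in PBS pH 7.4, 2% milk, 0.02% Triton X-100, 1 mM DTT, 0.2 mg/mL BSA and 0.4 mg/ml salmon testes DNA. Antibodies against each partner (one per run) detected bound dimers, and fluorescence scans were regression-normalized. Binding z-scores take the random background probes as reference.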

[2] = system: PPARg:RXRa IVT, anti-PPARg (NR concentration 270 nM, RXRa partner concentration 90 nM)
In short: as §1

[3] = system: PPARg DBDmut:RXRa IVT, anti-PPARg (DBD mutation: PPARg1 K132A/R137A, NR concentration 270 nM, RXRa partner concentration 90 nM)
In short: as §1

[4] = system: PPARg DBDmut IVT, anti-PPARg (DBD mutation: PPARg1 K132A/R137A, NR concentration 270 nM)
In short: as §1

[5] = system: PPARg homodimer (NR concentration 180 nM)
In short: as §1

[6] = system: PXR:RXRa (NR concentration 270 nM, RXRa partner concentration 90 nM)
In short: as §1

[7] = system: PXR homodimer (NR concentration 270 nM)
In short: as §1

[8] = system: RARa:RXR (NR concentration 270 nM, RXRa partner concentration 90 nM)
In short: as §1

[9] = system: RARa homodimer (NR concentration 270 nM)
In short: as §1

[10] = system: RARb:RXRa (NR concentration 270 nM, RXRa partner concentration 90 nM)
In short: as §1

Sequence	PBM binding z-score [1]	PBM binding z-score [2]	PBM binding z-score [3]	PBM binding z-score [4]	PBM binding z-score [5]	PBM binding z-score [6]	PBM binding z-score [7]	PBM binding z-score [8]	PBM binding z-score [9]	PBM binding z-score [10]
ATCTCTAGGTAACAAGTTCTGTGAAAGAGAGGAC	3.07	2.91	1.35	1.11	0.9	0.15	0.424	0.67	0.681	0.332
CAGCCTAGGCCAGGGCCAGTATAGGAGGAACGTT	-0.58	-0.938	-1.07	-1.68	-1.39	-1.04	-0.58	-0.83	-0.971	-0.0787
CTTCCAAGGTCAGAGAGGTCAGTGAATGCCGAGT	2.81	3.44	-0.247	0.0425	3.75	5.75	11.5	4.71	1.5	5.27
CCTCGGAGGACTGAAGGTCAGAGCTGTCCGCTTT	-0.418	-0.254	-2.59	-3.05	0.742	1.32	-0.196	1.28	-0.166	2.38
TCTATTAGTGGAAGGGCAACCGACGAGTCCGTTT	2.03	0.68	0.155	-0.147	0.597	0.698	0.821	0.778	0.46	1.59
AATACAGCGTCATCGTAGGCCAGAGTACGCACAG	-0.562	0.0727	0.418	-0.309	-0.333	-0.367	-0.167	-0.0509	-0.571	-0.182
ATCTTTAGGTAAAAGTTCAGTGAATCCCGAGGAT	0.803	3.1	1.38	1.31	1.01	2.07	1.47	1.56	0.328	2.51
CCTCGGAGGACAACAGGAGGTCACAGCTGCCAGA	0.582	1.67	-1.61	-1.12	2.8	4.2	0.604	4.69	0.924	3.35
TCTTGTAGATCAGGCAGGTTAAGAAAGCCTGAGT	1.29	-0.151	0.127	-0.335	-0.356	0.175	-0.218	0.0754	0.0377	0.0689
ATACCAGGGTGATCGTGAGGTCGTTGATACTAAC	0.0988	1.34	0.464	0.118	1.12	3.24	1.47	2.44	0.625	1.23
TTTGCTAGGTCAGTTGGTCAGCTAACGAGCTGCC	3.23	3.87	-0.438	-0.0692	0.648	0.0416	-0.599	0.42	-0.935	3.31
ATCTCTAGGTAACAATTTCAGTGAAAGAGAGGAC	3.38	2.8	1.3	1.6	0.669	0.204	0.98	0.221	1.81	0.518
CAAACTAGGTCAAGGTCAATGTCGGTTTGTGCCA	8.55	8.45	5.91	4.78	4.97	4.89	2.16	4.96	2.18	5.03
